# Shown is part of a subset that was picked to be rich in hits.
# HT1080-NT tox = qHTS for induction of synthetic lethality in tumor cells producing 2HG: qHTS for the HT-1080-NT fibrosarcoma cell line. HT-1080-NT fibrosarcoma viability, CellTiter-Glo ATP luminescence, 48 h. Potency, µM (highest dose often 46.1 µM), for inactives: top-dose activity, negative = less viability, actives largely listed as cytotoxic. 360,000 compounds, 1.6% hits. AID 686970, 2013;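 also: NT is the 2HG producing partner of a matched IDH1 knockdown line; potency is read from the fitted curve at half-maximal effect; 0% = DMSO-treated cells and -100% = media-only wells without cells; nearly all actives have a fitted effect of over 55% in size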
#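 Viability by CellTiter-Glo luminescence after 48 h compound exposure at 37C of HT-1080-NT cells (750/well, RPMI, 5% FBS). % activity scaled between DMSO wells and medium-only wells, then curve-fitted and categorized by curve class.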
# IL1B secr inh = qHTS for Inhibitors of Inflammasome Signaling: IL-1-beta AlphaLISA Primary Screen; activity change, % at 57.5 µM; THP-1 LPS/ATP IL-1B secretion, AlphaLISA, 16 h; hits give low values; 360,000 compounds, 4.7% hits; in the data active = activity change below about -50%; inconclusive = mostly about -30% to -49%
#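 THP-1 cells pretreated 1 hr with compounds (up to 57.5 uM final), then stimulated with LPS (250 ng/mL final) plus ATP (1.25 mM final); secreted IL-1B measured by AlphaLISA after 16 hr, decreased signal indicating inhibition.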
# TDP1 cell noCPT = qHTS for Inhibitors of human tyrosyl-DNA phosphodiesterase 1 (TDP1): qHTS in cells in absence of CPT; 420,000 compounds, 15% hits; Potency, µM (titrated, usually from 46.2 µM), without a hit: at the top dose activity change, negative = growth inhibition, usual class: inhibitors; DT40 Tdp1-/- hTDP1 cells, no CPT, ATP luminescence, 48 h; AID 686978, 2013; also: potency is read from the fitted curve at half-maximal effect; nearly all actives have a fitted effect of over 55% in size
#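 Chicken DT40 Tdp1-/- cells stably complemented with human TDP1 were seeded at 400 cells/well with DMSO in place of 20 nM camptothecin. After compound pinning, cells grew at least 48 hr at 37 °C; viability read by CellTiter-Glo luminescence.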
# 12-LOX inh = Primary qHTS assay for inhibitors of human arachidonate 12S-lipoxygenase (ALOX12): Round 2 | Polyunsaturated fatty acid lipoxygenase ALOX12 (Homo sapiens), P18054 | purified 12hLO, xylenol orange hydroperoxide absorbance | Potency, µM (top dose mostly 108 µM), inactives show at the highest dose activity change, negative = inhibition, usual class: inhibitors | 580,000 compounds, 1.1% hits; also: potency is read from the fitted curve at half-maximal effect
# Target sequence (P18054 whole entry, looked up): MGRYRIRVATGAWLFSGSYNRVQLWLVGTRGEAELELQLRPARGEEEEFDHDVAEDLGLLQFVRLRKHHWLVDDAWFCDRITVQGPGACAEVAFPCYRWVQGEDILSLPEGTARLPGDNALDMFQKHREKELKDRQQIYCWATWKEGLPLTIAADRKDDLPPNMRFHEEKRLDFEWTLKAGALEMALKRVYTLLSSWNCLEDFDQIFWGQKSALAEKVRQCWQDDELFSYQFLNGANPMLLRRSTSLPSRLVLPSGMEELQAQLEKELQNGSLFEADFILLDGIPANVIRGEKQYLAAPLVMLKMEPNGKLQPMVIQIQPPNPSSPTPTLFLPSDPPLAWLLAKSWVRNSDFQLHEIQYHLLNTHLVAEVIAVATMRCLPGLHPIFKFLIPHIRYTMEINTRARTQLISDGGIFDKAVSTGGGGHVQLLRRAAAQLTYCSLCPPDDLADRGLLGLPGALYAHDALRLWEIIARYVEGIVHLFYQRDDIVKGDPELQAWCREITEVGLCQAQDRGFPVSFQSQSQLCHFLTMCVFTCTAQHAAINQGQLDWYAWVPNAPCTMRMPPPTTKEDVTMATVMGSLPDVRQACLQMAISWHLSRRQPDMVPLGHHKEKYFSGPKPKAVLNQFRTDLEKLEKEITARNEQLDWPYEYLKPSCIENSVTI
#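 Purified human 12hLO (150 nM final) in 25 mM Hepes, 0.01% Triton X-100, pH 7.0 was preincubated 15 min at room temperature with compound. Then 40 uM arachidonic acid was added, 30 min. Hydroperoxide was read by Fe-XO absorbance ratio 573/405 nm.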
# HT1080 IDH1KD tx = qHTS for induction of synthetic lethality in tumor cells producing 2HG: qHTS for the HT-1080-IDH1KD cell line | HT-1080 IDH1 knockdown viability, ATP luminescence, 48 h | AID 686971, 2013 | 360,000 compounds, 2% hits | Potency, µM (titrated, usually from 46.1 µM), for inactives: at the highest dose activity, negative = toxicity, most hits filed as cytotoxic;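 also: potency is read from the fitted curve at half-maximal effect; 0% = DMSO wells and -100% = cell-free medium wells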
#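 Assay cells: HT-1080 with IDH1 knockdown, 750 per well, RPMI/5% FBS. Exposure: 48 h at 37 °C following 2 h pre-incubation. Read: CellTiter-Glo luminescence; fitted concentration-response, curve class assigned.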
# TDP1 cell CPT = qHTS for Inhibitors of human tyrosyl-DNA phosphodiesterase 1 (TDP1): qHTS in cells in presence of CPT | Potency, µM (doses to about 46.2 µM), inactives show at the highest dose activity change, negative = growth inhibition, hits mostly inhibitors | chicken DT40 Tdp1-/-;hTDP1 cells + 20 nM CPT, ATP luminescence, 48 h | AID 686979, 2013 | 420,000 compounds, 12% hits; also: potency is read from the fitted curve at half-maximal effect; nearly all actives have a fitted effect of over 55% in size
#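 Cell growth measured by CellTiter-Glo luminescence after a minimum 48 h, 37 C compound exposure with 20 nM CPT in Tdp1-knockout DT40 cells stably expressing hTDP1, seeded 400/well; qHTS titration format.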
# An asterisk follows results filed as active; ? = inconclusive; . = no result shown; [ ] = dose if it differs, or a comment. Unless noted, calls follow the shape of the dose curve; as a rule, active = well fitted curve in the direction sought with a large enough effect; inconclusive = small, poorly fitted or top-dose-only effect, or another doubt; inactive = no such curve, though single readings can be large; an effect the other way counts as inactive or inconclusive. Unless noted, % is scaled to controls: 0 for no effect and ±100 for the full control effect.
SMILES,HT1080-NT tox,IL1B secr inh,TDP1 cell noCPT,12-LOX inh,HT1080 IDH1KD tx,TDP1 cell CPT
CN(C)S(=O)(=O)c1ccc(NC(=S)NC(=O)C2CCC2)cc1,-3.5%,2.5,-4.4%,?,-2.9%,2.2%
COc1ccc(-c2cc(-c3ccccc3)nc3c2COc2ccccc2-3)cc1,.,.,-21.5%,-2.8%,.,-27.0%
Cc1ccc2c(c1)c1c(n2CC(O)CNC(C)(C)C)CCCC1 (stereo not drawn),-15.4%,?,?,-28.4%,-22.7%,?
CCCn1c(=N)n(CC(=O)c2ccc([N+](=O)[O-])cc2)c2ccccc21,-17.1%,-52.9*,23.1µM*,?,-17.5%,?
COCc1cc(C)nc(SCC(=O)Nc2ccc(C)c(C)c2)c1C#N,-10.6%,7.1,-23.3%,0.0%,-8.4%,-12.5%
COc1ccc(NC(=O)Cc2cnc(-n3cccc3)s2)c(OC)c1,.,.,.,6.4%,.,.
COC(=O)c1cc(NC(=O)c2cc(-c3ccc(Cl)cc3)oc2C(F)(F)F)ccc1N1CCOCC1,?,?,18.4µM*,?,?,?
Cc1cc(O)c2c(C)c(CC(=O)NCc3ccc(F)cc3)c(=O)oc2c1,.,.,.,2.4%,.,.
COCCn1ncc(N2CCC(C(=O)NCc3nc4ccccc4n3C)C2)cc1=O (stereo not drawn),.,.,.,79.2%,.,.
C=CCc1c(C)nc(C)nc1N/N=C/c1ccc([N+](=O)[O-])cc1,?,36.8,16.4µM*,14.5%,9.0%,?
CCCCSCCCNC(=O)c1ccc2c(c1)N(CC)C(=O)c1ccccc1S2=O (stereo not drawn),-0.9%,-12.3,?,-21.0%,0.7%,18.4µM*
Cc1cccc(CC(C)NC(=O)c2coc(COc3ccc4c(c3)OCO4)n2)n1 (stereo not drawn),.,.,.,-12.6%,.,.
COc1ccc(C(=O)N2CCC3(CC2)Cc2ccccc2NC3=O)cc1,.,.,.,104.6%,.,.
O=C(C1=C[C@H](C2CC2)C[C@H](OCc2ccc(CO)cc2)O1)N1CCN(Cc2ccc3c(c2)OCO3)CC1,-3.2%,0.0,?,-11.2%,-2.6%,?
COc1cccc(/C=N/NC(=O)c2c(C)nc3ccc(Br)cn23)c1O,?,187.5,3.26µM*,.,?,4.61µM*
Cn1cnc(C(=O)N2[C@@H]3CC[C@H]2CC(NC(=O)c2ccc(F)cc2)C3)c1 (stereo partly drawn),.,.,.,11.8%,.,.
Cc1ccc(NC(=O)c2ccc(=O)[nH]n2)cc1S(=O)(=O)Nc1ccc(SC(F)F)cc1,-23.8%,7.0,18.4µM*,35.0%,-24.8%,14.6µM*
CC(=O)N1CCn2c(nn(-c3ccc(F)cc3)c2=O)C1,.,.,.,11.7%[176 µM],.,.
COc1ccc(CNCc2cccc(Cl)c2)cc1,-1.8%,-18.7,-24.6%,-19.9%,-1.8%,?
Cc1nnc(SCC(=O)Nc2cccc(S(=O)(=O)N(C)c3ccccc3)c2)s1,2.4%,11.0,6.51µM*,-6.7%,-0.6%,8.2µM*
Cc1cnc(C(=O)NCc2sccc2C)cn1,.,.,.,4.0%,.,.
CCCCN(CC)C(=O)CCn1c(=O)c2cccn2c2cccnc21,.,.,18.4µM*,-23.1%,.,?
Cc1onc(-c2c(Cl)cccc2Cl)c1C(=O)c1c[nH]c(C(=O)NCC2CCCO2)c1 (stereo not drawn),-6.3%,-6.2,13µM*,75.2%,5.4%,?
CC1(C)CC(C#N)(N2CCOCC2)CCO1 (stereo not drawn),-0.2%,15.5,?,?,0.1%,2.91µM*
Cc1cccc(Nc2nnc(SCC(=O)Nc3ccccc3[N+](=O)[O-])s2)c1,-10.6%,7.3,16.4µM*,-6.7%,-15.6%,?
SMILES,HT1080-NT tox,IL1B secr inh,TDP1 cell noCPT,12-LOX inh,HT1080 IDH1KD tx,TDP1 cell CPT
COC(=O)c1cn(C(=O)c2ccc(C)cc2)c2ccccc12,-18.0%,-0.9,16.4µM*,?,-17.4%,18.4µM*
Cc1cccc(CN(C)C)c1CC(O)(c1ccccc1)c1ccccc1,-1.9%,-3.7,?,7.9%,-3.2%,?
CCCNC(=O)C(Cc1ccc(I)cc1)NC(=O)c1ccc2ccccc2n1 (stereo not drawn),-4.6%,-0.5,20.6µM*,-19.3%,-4.0%,?
O=C(COc1ccc2ccc(=O)oc2c1)Nc1ccc(CCO)cc1,2.3%,5.5,-5.1%,12.2%,10.7%,-7.1%
COCCCNC(=S)N/N=C/c1ccc(OC)c(Br)c1,-6.6%,-28.4,?,25.1µM*,-2.0%,?
COc1ccc(NC(=O)C(c2ccnc3ccccc23)n2c(=O)c(-c3ccco3)nc3ccccc32)cc1 (stereo not drawn),-1.7%,-3.8,?,-6.7%,-0.7%,?
CCOc1cc(CNCCSc2nnnn2C)cc(Cl)c1OCc1ccc(Cl)cc1,.,.,13µM*,?,.,13µM*
CC1(C(=O)Nc2ccc3c(c2)OCO3)Cc2c(-c3ccc4c(c3)OCO4)ccnc2O1 (stereo not drawn),?,81.6,2.31µM*,-9.6%,2.06µM*,1.84µM*
O=C1c2ccccc2C(Nc2ccc(F)c(Cl)c2)N1c1ccccn1 (stereo not drawn),-0.2%,-12.9,?,19.5%,-18.2%,16.4µM*
Cc1ccc(C)c(-c2nn(CC(=O)NCC(F)(F)F)c(=O)c3ccccc23)c1,.,.,.,33.1%,.,.
Cc1ccc(-n2c(C3CCN(C(=O)Cc4ccc(Cl)cc4)CC3)n[nH]c2=O)cc1,.,.,.,-17.7%,.,.
Cc1cccc(C(C)C)c1NC(=O)CCc1ncc(-c2ccccc2)o1,.,.,.,8.3%,.,.
Cc1ccc(OCC(=O)Nc2ccc3nc(SCC(=O)N4CCOCC4)sc3c2)cc1,.,.,20.6µM*,0.0%,.,?
CC(=Nc1ccccc1O)c1sc2ccccc2c1O,-7.6%,-1.9,?,-11.4%,-7.9%,-24.6%
